3CLpro inhibitor = SARS-CoV 3CLpro protease inhibition. recombinant SARS-CoV 3CLpro, quenched FRET peptide cleavage. inhibition, % at 6 µM. hit rate 0.14% among 290,000. AID 1706; in the data active means inhibition above about 12%
PrPC TRFRET = cell surface PrPC inhibition, primary TR-FRET screen | TR-FRET read-out | hit rate 0.43% among 370,000 | inhibition, % at 13.8 µM; in the data active means inhibition above about 24%; further: 0% = median of the test wells and 100% = reference compound wells
BJeLR lethal = kills HRASV12-expressing BJeLR cells; hit rate 0.17% among 300,000; inhibition, % (no concentration beside the values); AID 1554; BJeLR (HRASV12) viability, CellTiter-Glo ATP luminescence, 48 h; in the data active means inhibition above about 50%
VHR inh abs = inhibitors of human VHR1 phosphatase (DUSP3) | hit rate 0.52% among 290,000 | AID 1654 | recombinant VHR phosphatase, pNPP absorbance | P51452 | inhibition, % at 13.3 µM; in the data active means inhibition above about 50%
Target sequence (P51452 whole entry, looked up): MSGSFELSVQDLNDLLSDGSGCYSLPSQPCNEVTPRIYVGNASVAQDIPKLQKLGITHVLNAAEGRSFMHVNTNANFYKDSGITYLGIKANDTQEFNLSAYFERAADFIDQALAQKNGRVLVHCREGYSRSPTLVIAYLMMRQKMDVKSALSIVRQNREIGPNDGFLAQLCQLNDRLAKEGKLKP
The depositor's hits bear a star; x = no result shown; ! = repeats disagree. An excerpt weighted towards active compounds, which were near 1.1% of everything screened.

SMILES	3CLpro inhibitor	PrPC TRFRET	BJeLR lethal	VHR inh abs
Cc1ccc(S(=O)(=O)N2CCC[C@H]2C(=O)NC2CCCCC2)cc1	x	-8	x	x
COc1ccc(C(=O)Nc2ccnn2C2CCN(C3CCC3)CC2)cc1	-3	0	-4	52*
CCC(C)NC(=O)N[C@@H](CCSC)C(=O)OC (stereo partly specified)	1	-1	-1	56*
O=S(=O)(c1ccc(Cl)c(Cl)c1)c1snnc1-c1ccccc1	7	x	53*	-41
CCc1nc2ccc(C(=O)NCc3ccc4c(c3)OCO4)cn2c1N(C)C(=O)Cc1ccccc1	x	4	x	x
Clc1ccc(Cc2ccccn2)cc1	x	-2	x	x
COc1ccc(C(=O)N=C2SC3CS(=O)(=O)CC3N2c2ccccc2)cc1OC (stereo unspecified)	-6	-7	0	52*
CC1(C)C[C@H]2C=C(C=O)[C@]3(C=O)C[C@]3(C)[C@H]2C1	1	-2	92*	27
Cc1ccc(NC(=S)N/N=C/c2c(Cl)cccc2Cl)c(C)c1	4	17	53*	17
COc1ccc2c(c1)CCc1c(C(=O)N(C)c3ccccc3)noc1-2	-3	0	3	54*
COc1ccccc1-c1c(-c2ccc(OCC(=O)NN)cc2O)n[nH]c1C(F)(F)F	2	6	1	5
O=C(NC1CCCCN(Cc2cccc(Cl)c2)C1=O)c1ccc(F)c(F)c1 (stereo unspecified)	x	-1	x	x
Cc1ccccc1C(=O)/C(C#N)=N/Nc1c(C)n(C)n(-c2ccccc2)c1=O	4	23	27	51*
COc1ccccc1N1CCN(/N=C/C=C/c2ccccc2[N+](=O)[O-])CC1	0	1	-10	50*
CCOC(=O)N/N=C/c1ccc(N(CC)CC)cc1O	-3	-1	23	-10
CC1=CC(=O)C(C(C)C)=C/C1=N/OS(=O)(=O)c1ccccc1	4	-4	116*	-14
COc1ccccc1C(=O)N/C(=C\c1cn(C)c2ccccc12)C(=O)NCCN1CCOCC1	x	4	x	x
O[C@@H](c1cc(C(F)(F)F)nc2c(C(F)(F)F)cccc12)[C@H]1CCCCN1	x	4	8	x
O=C1c2ccccc2C2Cc3nnccc3CN12 (stereo unspecified)	x	-2	x	x
Clc1cccc(CNc2ccn3nc(-c4ccccc4)cc3n2)c1	x	10	x	x
CC1=C(C(=O)Nc2cc(C(=O)N(C)Cc3ccccc3)ccc2C)SCCO1	3	-5	-18	52*
O=C(NCCN1CCOCC1)c1cc([N+](=O)[O-])ccc1Cl	-1	-26	0	50*
Cc1csc(=O)n1CCC(=O)OCC(=O)Nc1ncc(Cl)cc1Cl	x	-2	-6	x
CC(=O)c1ccc(NC(=O)CO/N=C(\C)c2cccs2)cc1	2	4	15	-4
C=C1C(=O)[C@]23C[C@H]1CCC2[C@@]1(C)C(C[C@@H]3O)[C@](C)(C(=O)OC)CC[C@@H]1OC(C)=O (stereo partly specified)	x	68*	x	x
SMILES	3CLpro inhibitor	PrPC TRFRET	BJeLR lethal	VHR inh abs
C(=N\N1CCOCC1)/c1ccsc1	-3	2	6	57*
COC(=O)c1ccccc1C(=O)N1CCC(CCC(=O)NC2CC2)CC1	-2	-1	-8	12
COc1ccc(/C=N\NC(=O)c2cccc(F)c2)cc1COc1ccccc1	x	11	54*	x
COc1cc(C=Nn2c(-c3ccccc3F)n[nH]c2=S)ccc1OCc1ccccc1	x	-1	x	x
Cc1ccc(NC(=O)N2CCCc3ccccc32)cc1C	2	4	2	53*
CCCS(=O)(=O)NC(=O)C1(C)CCCN(C(=O)COc2ccccc2)C1 (stereo unspecified)	x	-2	x	x
O=C(CCC1CCCN(C(=O)c2ccccc2Cl)C1)N1CCN(c2ccccn2)CC1 (stereo unspecified)	-2	1	3	52*
S=c1[nH]nc(-c2ccc3ccccc3n2)n1-c1cc(Cl)cc(Cl)c1	1	-1	-2	55*
Cc1ccc(/C=C2\SC(=S)N(CCCC(=O)N3CCOCC3)C2=O)cc1	2	-3	89*	20
COC(=O)[C@]12C[C@H](CC(=O)NCCCCc3ccccc3)C(=O)N(Cc3ccccc3)C1=C[C@H](C(C)C)O[C@@H]2C1CC1	x	15	x	x
O=C(NCCOc1ccc(F)cc1)C1CCC(=O)N(CCc2ccccn2)C1 (stereo unspecified)	-5	-3	1	57*
C=C(C)C1CC=C(C)/C(=N/NC(=O)CCC(=O)Nc2ccccc2Cl)C1 (stereo unspecified)	-1	6	2	55*
Cc1ccccc1N(CC(=O)NCc1ccccc1)C(=O)CCC(=O)Nc1nccs1	0	-1	0	51*
CCOC(=O)c1nc(NNC(=O)c2ccc([N+](=O)[O-])cc2)sc1C	-4	-11	26	51*
CCc1cccc(NC(=O)CSc2nc(C)cs2)c1	x	-2	x	x
CCC(C)N(C(=O)COC(=O)c1cc([N+](=O)[O-])ccc1N1CCOCC1)C1CCS(=O)(=O)C1 (stereo unspecified)	x	-7	-2	x
CCCC(=O)NC(c1cccc([N+](=O)[O-])c1)c1ccc2cccnc2c1O (stereo unspecified)	x	13	x	x
Cc1ccc(-c2csc(NC(=O)c3ccc(F)cc3)c2C(=O)O)cc1	4	12	-1	-12
N#CC(C#N)=C1C=CC=CN1/C(=C\c1ccco1)C(=O)c1ccc(Br)cc1	0	2	x	-9
CCCCCCCCn1ccc(=N)cc1	2	7	21	1
COC(=O)c1ccc(/C=C2\SC(=S)N(CCCC(=O)N3CCOCC3)C2=O)cc1	x	10	x	x
COC(=O)C1=C(C)N(Cc2ccc(C(F)(F)F)cc2)C(=NCc2ccccc2)NC1c1ccc(C(F)(F)F)cc1 (stereo unspecified)	x	-11	x	x
C/C(=N\NC(=O)c1cccc2ccccc12)c1ccccn1	4	-4	79*	21
C=C1C(=O)OC2C1CCC(C)C1C=CC(=O)C12C (stereo unspecified)	x	0	x	x
COc1cccc(C2C([N+](=O)[O-])=C(N)Oc3c2c(=O)oc2ccccc32)c1 (stereo unspecified)	2	3	-5	52*
SMILES	3CLpro inhibitor	PrPC TRFRET	BJeLR lethal	VHR inh abs
Cn1c(=O)c(C(=O)NC2CCCCCC2)c(O)c2ccccc21	4	3	6	60*
O=S(=O)(c1ccc(F)cc1)N1CN(Cc2ccco2)c2nc3ccccc3nc21	-6	-6	-4	52*
CCN1/C(=C/C=C/c2sc3ccccc3[n+]2CC)Sc2ccccc21	x	x	69*	x
C[C@H]1O[C@@H](O[C@H]2[C@@H](O)C[C@H](O[C@H]3[C@@H](O)C[C@H](O[C@H]4CC[C@@]5(C)[C@H](CC[C@@H]6[C@@H]5C[C@@H](O)[C@]5(C)[C@@H](C7=CC(=O)OC7)CC[C@]65O)C4)O[C@@H]3C)O[C@@H]2C)C[C@H](O)[C@@H]1O	-5	-14	102*	-2
COc1ccc(C(=O)c2c(-c3cccc(C)c3)oc3ccc(N4CCOCC4)cc23)cn1	5	4	-8	36
O=[N+]([O-])c1ccn(-c2nc(-c3cccs3)cc(C(F)(F)F)n2)n1	4	-9	8	54*
Cc1ccc(/C=C/C(=O)Nc2nccs2)o1	-42	-12	6	-4
O=C(NN1C(=O)CSC1=S)c1cccnc1	1	1	6	4
O=C(Cn1c(=O)oc2ccccc21)Nc1ccc(F)c(F)c1	-1	-1	5	57*

Assay outcomes from PubChem.
